Data: the supplement of paper PMC9262897, “Low-cost anti-mycobacterial drug discovery using engineered E. coli” (Nature Communications, 2022)
Structures can show the parent of a compound that is named as a salt. ± gives the standard deviation of the averaged measurements.

How the values were obtained:
Experiment in all cases: growth (OD600 after 10 h); higher = more growth (less inhibition)
[1] = test system: E. coli TESEC Alr+ wild-type control; settings: compound 0.1 mM; raw OD600 reference: median of DMSO wells 0.241, cell-free background 0.041
Procedure: (§1)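 TESEC Mtb Alr E. coli, or the Alr+ wild-type control, in 384-well plates with Prestwick library compounds at 0.1 mM and 1% DMSO, across arabinose induction levels of 1E3 to 1E7 nM. Growth is read as OD600 after 10 h at 37 °C in triplicate biological replicates.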

[2] = test system: E. coli TESEC Mtb Alr; settings: compound 0.1 mM
Procedure: as §1

[3] = test system: E. coli TESEC Mtb Asd; settings: compound 0.1 mM
Procedure: (§2)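 TESEC E. coli strains in which the native enzyme is deleted and replaced by arabinose-inducible Mtb Asd, DapB, CysH or TrpD, each grown in its selective medium. Strains were screened against the Prestwick library at 0.1 mM and 1% DMSO in 384-well format at low and high arabinose induction. Growth is read as OD600 after 10 h in triplicate.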

[4] = test system: E. coli TESEC Mtb DapB; settings: compound 0.1 mM
Procedure: as §2

[5] = test system: E. coli TESEC Mtb Alr; settings: compound 0.1 mM; remark: listed apart in the source
Procedure: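 TESEC Mtb Alr E. coli (ΔaraC ΔtolC ΔentC Δalr ΔdadX, arabinose-inducible Mtb Alr) or the Alr+ wild-type control strain, grown in defined M9-fructose medium without D-alanine in 96-well plates with Prestwick library compounds at 0.1 mM and 1% DMSO. Low Alr induction is 0.1 µM arabinose and high induction is 10 mM arabinose.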

[6] = arabinose 1000 nM, raw OD600 reference: median of DMSO wells 0.294, cell-free background 0.041
[7] = arabinose 10000 nM, raw OD600 reference: median of DMSO wells 0.264, cell-free background 0.041
[8] = arabinose 100000 nM, raw OD600 reference: median of DMSO wells 0.201, cell-free background 0.041
[9] = arabinose 1000000 nM, raw OD600 reference: median of DMSO wells 0.193, cell-free background 0.041
[10] = arabinose 10000000 nM, raw OD600 reference: median of DMSO wells 0.146, cell-free background 0.041
[11] = arabinose induction (level): High, raw OD600 reference: median of DMSO wells 0.331, cell-free background 0.041
[12] = arabinose induction (level): Low, raw OD600 reference: median of DMSO wells 0.417, cell-free background 0.041
[13] = arabinose induction (level): High, raw OD600 reference: median of DMSO wells […], cell-free background 0.041
[14] = arabinose induction (level): Low, raw OD600 reference: median of DMSO wells 0.227, cell-free background 0.041
[15] = arabinose 100 nM, raw OD600 reference: median of DMSO wells 0.413, cell-free background 0.052
[16] = arabinose 10000000 nM, raw OD600 reference: median of DMSO wells […], cell-free background 0.052

| SMILES | growth [1] | growth [2, 6] | growth [2, 7] | growth [2, 8] | growth [2, 9] | growth [2, 10] | growth [3, 11] | growth [3, 12] | growth [4, 13] | growth [4, 14] | growth [5, 15] | growth [5, 16] |
| --- | --- | --- | --- | --- | --- | --- | --- | --- | --- | --- | --- | --- |
| CC(C)C(=O)Nc1ccc([N+](=O)[O-])c(C(F)(F)F)c1 [Flutamide] | 0.191 ± 0.0072 | 0.189 ± 0.0088 | 0.161 ± 0.0036 | 0.203 ± 0.0051 | 0.0619 ± 0.00076 | 0.0856 ± 0.0029 | 0.156 ± 0.024 | 0.165 ± 0.01 | 0.177 ± 0.013 | 0.218 ± 0.039 | 0.383 ± 0.036 | 0.16 ± 0.036 |
| COc1cccc2c1C(=O)c1c(O)c3c(c(O)c1C2=O)C[C@@](O)(C(=O)CO)C[C@@H]3O[C@H]1C[C@H](N)[C@@H](O)[C@H](C)O1 [Epirubicin hydrochloride] | 0.04433 ± 0.00032 | 0.0453 ± 0.0011 | 0.04623 ± 0.00032 | 0.0469 ± 0.0005 | 0.0457 ± 0.00068 | 0.0453 ± 0.0005 | 0.068 ± 0.0071 | 0.0576 ± 0.0035 | 0.0567 ± 0.0034 | 0.0562 ± 0.0015 | 0.0587 ± 0.0013 | 0.0582 ± 0.00053 |
| CC(=O)[C@H]1CC[C@H]2[C@@H]3C=CC4=CC(=O)CC[C@@]4(C)[C@@H]3CC[C@]12C [Dydrogesterone] | 0.103 ± 0.005 | 0.154 ± 0.041 | 0.207 ± 0.0034 | 0.085 ± 0.0042 | 0.0856 ± 0.0016 | 0.0751 ± 0.0014 | 0.225 ± 0.038 | 0.402 ± 0.068 | 0.176 ± 0.0054 | 0.189 ± 0.0083 | 0.371 ± 0.021 | 0.101 ± 0.022 |
| NC(=O)N/N=C/c1ccc([N+](=O)[O-])o1 [Nitrofural] | 0.044 ± 0.00072 | 0.0426 ± 0.00078 | 0.04193 ± 0.00015 | 0.044 ± 0.0018 | 0.042 ± 0.00045 | 0.0427 ± 0.00084 | 0.0898 ± 0.0054 | 0.0756 ± 0.0054 | 0.11 ± 0.0086 | 0.145 ± 0.016 | 0.0532 ± 0.0056 | 0.0522 ± 0.00076 |
| CC[N+](C)(CC)CCOC(=O)C1c2ccccc2Oc2ccccc21 [Methantheline bromide] | 0.192 ± 0.0029 | 0.269 ± 0.011 | 0.287 ± 0.0031 | 0.18 ± 0.015 | 0.193 ± 0.025 | 0.135 ± 0.007 | 0.223 ± 0.043 | 0.344 ± 0.044 | 0.173 ± 0.018 | 0.222 ± 0.018 | 0.4172 ± 0.0035 | 0.336 ± 0.013 |
| CCCCC1C(=O)N(c2ccccc2)N(c2ccc(O)cc2)C1=O (configuration not stated) [Oxyphenbutazone] | 0.2 ± 0.01 | 0.255 ± 0.0043 | 0.262 ± 0.0047 | 0.211 ± 0.027 | 0.124 ± 0.0071 | 0.129 ± 0.004 | 0.366 ± 0.025 | 0.384 ± 0.047 | 0.204 ± 0.019 | 0.229 ± 0.044 | 0.415 ± 0.0059 | 0.28 ± 0.0025 |
| CCn1cc(C(=O)O)c(=O)c2ccc(C)nc21 [Nalidixic acid sodium salt] | 0.04987 ± 0.00029 | 0.0467 ± 0.0009 | 0.0394 ± 0.00056 | 0.0502 ± 0.0012 | 0.0413 ± 0.0013 | 0.05153 ± 0.00015 | 0.09847 ± 0.00049 | 0.0829 ± 0.0083 | 0.0992 ± 0.0072 | 0.0689 ± 0.0001 | 0.0753 ± 0.014 | 0.0595 ± 0.0029 |
| OC(CCN1CCCCC1)(c1ccccc1)C1CCCCC1 (configuration not stated) [Trihexyphenidyl-D,L Hydrochloride] | 0.222 ± 0.012 | 0.316 ± 0.019 | 0.265 ± 0.012 | 0.194 ± 0.0034 | 0.147 ± 0.0092 | 0.164 ± 0.0019 | 0.299 ± 0.04 | 0.43 ± 0.071 | 0.179 ± 0.016 | 0.22 ± 0.018 | 0.4127 ± 0.0033 | 0.324 ± 0.024 |
| N=C(N)NCc1cccc(I)c1 [Iobenguane sulfate] | 0.231 ± 0.005 | 0.289 ± 0.0045 | 0.267 ± 0.0098 | 0.238 ± 0.029 | 0.202 ± 0.012 | 0.149 ± 0.011 | 0.29 ± 0.018 | 0.425 ± 0.056 | 0.188 ± 0.0051 | 0.265 ± 0.04 | 0.409 ± 0.016 | 0.384 ± 0.013 |
| C=C1c2c(Cl)ccc(O)c2C(O)=C2C(=O)[C@]3(O)C(O)=C(C(N)=O)C(=O)[C@@H](N(C)C)[C@@H]3[C@@H](O)[C@H]12.O=C(O)c1cc(S(=O)(=O)O)ccc1O [Meclocycline sulfosalicylate] | 0.0437 ± 0.0018 | 0.0465 ± 0.0035 | 0.04467 ± 0.00042 | 0.047 ± 0.001 | 0.04453 ± 0.00031 | 0.0463 ± 0.0019 | 0.0721 ± 0.0074 | 0.0594 ± 0.0053 | 0.156 ± 0.089 | 0.05473 ± 0.00042 | 0.0611 ± 0.00062 | 0.0561 ± 0.00065 |
| CCc1nn(CCCN2CCN(c3cccc(Cl)c3)CC2)c(=O)n1CCOc1ccccc1 [Nefazodone HCl] | 0.0424 ± 0.00076 | 0.0444 ± 0.0031 | 0.04017 ± 0.00012 | 0.0431 ± 0.00062 | 0.0406 ± 0.00026 | 0.0473 ± 0.0025 | 0.0498 ± 0.0029 | 0.0479 ± 0.0011 | 0.05113 ± 0.00049 | 0.0483 ± 0.00036 | 0.29 ± 0.2 | 0.0515 ± 0.001 |
| C[C@@](Cc1ccc(O)c(O)c1)(NN)C(=O)O [Carbidopa] | 0.225 ± 0.0049 | 0.292 ± 0.024 | 0.118 ± 0.0053 | 0.228 ± 0.048 | 0.0919 ± 0.00096 | 0.193 ± 0.0067 | 0.283 ± 0.11 | 0.357 ± 0.04 | 0.159 ± 0.016 | 0.173 ± 0.018 | 0.375 ± 0.014 | 0.257 ± 0.012 |
| NC(=O)c1cccnc1 [Nicotinamide] | 0.2773 ± 0.0019 | 0.335 ± 0.0062 | 0.302 ± 0.0031 | 0.263 ± 0.014 | 0.238 ± 0.014 | 0.155 ± 0.0058 | 0.447 ± 0.0077 | 0.45 ± 0.033 | 0.214 ± 0.01 | 0.258 ± 0.043 | 0.43 ± 0.024 | 0.453 ± 0.0089 |
| CCOc1ccc2c(c1)C(C)=CC(C)(C)N2 [Ethoxyquin] | 0.183 ± 0.0075 | 0.283 ± 0.015 | 0.249 ± 0.007 | 0.192 ± 0.017 | 0.118 ± 0.0015 | 0.227 ± 0.067 | 0.353 ± 0.083 | 0.305 ± 0.042 | 0.196 ± 0.0042 | 0.205 ± 0.024 | 0.408 ± 0.0097 | 0.167 ± 0.068 |
| NS(=O)(=O)c1cc2c(cc1C(F)(F)F)NCNS2(=O)=O [Hydroflumethiazide] | 0.2612 ± 0.002 | 0.296 ± 0.0066 | 0.262 ± 0.01 | 0.239 ± 0.011 | 0.1758 ± 0.0006 | 0.147 ± 0.0041 | 0.388 ± 0.036 | 0.442 ± 0.06 | 0.184 ± 0.012 | 0.239 ± 0.028 | 0.406 ± 0.013 | 0.32 ± 0.053 |
| CCOc1ccc(NC(C)=O)cc1 [Phenacetin] | 0.243 ± 0.0043 | 0.2912 ± 0.0014 | 0.27 ± 0.0042 | 0.231 ± 0.028 | 0.1828 ± 0.0017 | 0.152 ± 0.0045 | 0.345 ± 0.083 | 0.413 ± 0.084 | 0.208 ± 0.019 | 0.224 ± 0.012 | 0.411 ± 0.011 | 0.329 ± 0.019 |
